This is a sample that favours compounds with a hit; in the whole collection about 11% have one here.
AMA1 RON2 block: qHTS for Inhibitors of AMA1-RON; Towards Development of Antimalarial Drug Lead: Primary Screen. AlphaScreen AMA1-biotinylated RON2 peptide binding. Potency, µM (highest dose often 58.2 µM), for the others: top-dose activity change, negative = inhibition, most hits filed as inhibitors. 0.2% of 360,000 active. AID 720542, 2013;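 also: 0% = vehicle wells and -100% = peptide control; nearly all actives have a fitted effect of over 45% in size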
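AMA1 (3D7) with his tag at 25 nM final met compounds first, then biotinylated RON2 peptide at 25 nM; detection used donor plus acceptor beads, 10 µg/mL apiece, read by AlphaScreen after 30 min at room temperature.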
Pf growth 48h: Primary qHTS for delayed death inhibitors of the malarial parasite plastid, 48 hour incubation; P. falciparum luciferase growth in erythrocytes, 48 h; AID 504832, 2011; 5.9% of 310,000 active; Potency, µM (doses to about 28.7 µM), for inactives: top-dose activity change, negative = inhibition, actives largely listed as inhibitors
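Erythrocytes infected with P. falciparum carrying an integrated firefly luciferase reporter (2% hematocrit, 0.1% parasitemia final) were exposed to compounds in RPMI 1640 with 0.5% Albumax at 37 C, 5% CO2. Growth inhibition was scored as reduced luminescence.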
Pf growth 96h: Primary qHTS for delayed death inhibitors of the malarial parasite plastid, 96 hour incubation | P. falciparum luciferase reporter growth, 96 h | Potency, µM (doses to about 28.7 µM), inactives show top-dose activity change, negative = inhibition, most hits filed as inhibitors | 6.9% of 320,000 active | AID 504834, 2011
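P. falciparum expressing integrated firefly luciferase grown in erythrocytes (2% hematocrit, 0.05% parasitemia final) with compounds for 96 hours at 37 C, 5% CO2. Growth inhibition read as loss of luminescence after adding luciferase detection reagent.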
HCV inhibitor: qHTS Assay for Inhibitors of Hepatitis C Virus (HCV). Huh7.5.1 HCVcc-Cre infection, luciferase reporter, 44 h. Potency, µM (titrated, usually from 41.8 µM), inactives show top-dose activity change, negative = inhibition, actives largely listed as inhibitors. 3.4% of 340,000 active. AID 651820, 2012
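Cells seeded at 1,000/well and cultured 4 h, then compounds added followed by HCVcc-Cre virus (~0.5 moi). After 44 h further culture, luciferase substrate was added, plates held 15 min at room temperature, and luminescence read for 15 sec.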
* hit, by the source's call; ? = inconclusive; · = no result given; [ ] = another dose, or the depositor's remark. Calls follow the shape of the dose curve; as a rule, active = well fitted curve in the direction sought with a large enough effect; inconclusive = small, poorly fitted or top-dose-only effect, or another doubt; inactive = no such curve, though single readings can be large; an effect the other way counts as inactive or inconclusive. Unless noted, % is scaled to controls: 0 for no effect and ±100 for the full control effect; potency is read from the fitted curve at half-maximal effect.

SMILES | AMA1 RON2 block | Pf growth 48h | Pf growth 96h | HCV inhibitor
O=C(CSc1n[nH]c(-c2ccccn2)n1)Nc1ccc(Cl)cc1 | -86% | ? | 33% | 5µM*
Cc1ccc(C(C)C)cc1NC(=O)Nc1ccc([N+](=O)[O-])cc1 | -15% | 4.1µM* | 3.3µM* | 13µM*
CCc1nc(NCCCCCO)c2nnn(Cc3ccccc3F)c2n1 | -3% | -24% | 20% | -5%
CCOC(=O)c1c(-c2cccs2)csc1NC(=O)C(C)(C)C | 11% | 13µM* | · | ?
CCCn1c(NC(=O)c2cccc(C)c2C)nc2ccccc21 | 88% | · | 8.3µM* | 11µM*
CCOc1cc(CNCC2CCCO2)cc(Br)c1OCC(N)=O (stereo unspecified) | -4% | 53% | 45% | -11%
O=C1NC(c2ccccc2)=C(c2ccccc2)C1=O | 1% | 16% | 10µM* | 2%
CC(=O)c1ccc(NC(=O)c2cc(Cl)sc2Cl)cc1 | -8%[2.32 µM] | 238% | 438% | 10%
COCC(=O)Nc1sc2c(c1C(=O)OC)CCCC2 | -7% | 0% | 1% | 7.1µM*
CCCCCCN1CC(=O)N2Cc3[nH]c4ccccc4c3C[C@H]2C1=O | -3% | ? | ? | -13%
Cc1cccc(NC(=S)NC2CC3C=CC2C3)c1 (stereo unspecified) | -10% | 0% | ? | -2%
COc1ccc(-c2cc(C3CC3)nc(SCC(=O)c3cccs3)c2C#N)cc1 | -10% | -29% | ? | ?
CCN(C[C@H]1N[C@@](Cc2ccccc2)(C(=O)OC)[C@H]2C(=O)N(Cc3ccccc3)C(=O)[C@@H]12)C(=O)Nc1ccc(C(F)(F)F)cc1 | -5% | · | · | 13µM*
COc1ccc(-c2c(-c3ccc(OCC(=O)NN)cc3O)n[nH]c2C)cc1 | 59% | ? | 9.3µM* | -16%
NC(=S)NNc1cccc2cccnc12 | -27% | 7.4µM* | ? | ?
COC(=O)C(C)Oc1cc(OC(C)C(=O)OC)c2c(C)c(Cl)c(=O)oc2c1 (stereo unspecified) | -7% | -3% | 27% | ?
CC(C)CCNC(=O)C(=O)Nc1ccc2c(c1)N(S(=O)(=O)c1cccs1)CCC2 | -14% | 5.9µM* | ? | ?
COc1ccc(CCN2C(=O)C(Oc3ccccc3C)C2c2ccc3c(c2)OCO3)cc1 (stereo unspecified) | -2% | ? | 0.93µM* | ?
Brc1ccc2ncnc(Nc3cccc4ccccc34)c2c1 | -6% | ? | 13µM* | ?
CCOC(=O)c1c(CN(C)C)n(-c2ccc(C)cc2)c2cc(Br)c(O)cc12 | -9% | 0.74µM* | 0.33µM* | ?
Cc1ccn2cc(-c3cccc(S(=O)(=O)N4CC(C)OC(C)C4)c3)nc2c1 (stereo unspecified) | 0% | ? | ? | ?
COc1ccc(-n2nc3c(N4CCC(C(=O)NCC(C)c5ccccc5)CC4)nnc(C)c3c2C)cc1 (stereo unspecified) | -6% | ? | -15% | 11µM*
CCOc1cccc(C(=O)Nc2nc(-c3ccc(S(=O)(=O)N4CCOCC4)cc3)cs2)c1 | -8% | 5.2µM* | · | -28%
O=C(NCc1nnc(SCC(=O)N2CCCC2)o1)c1c(F)cccc1Cl | 22% | -7% | 79% | 13%
COC(=O)C1=CO[C@@H](O[C@@H]2O[C@H](CO)[C@@H](O)[C@H](O)[C@H]2O)C2C1CC(O)O[C@H]2C (stereo partly specified) | -4% | · | · | 48%
SMILES | AMA1 RON2 block | Pf growth 48h | Pf growth 96h | HCV inhibitor
CCOC(=O)c1ccc(NC(=O)c2cn(-c3ccccc3)nc2-c2ccncc2)cc1 | 7% | 4.1µM* | 0% | ?
O=C(Cn1ncc2c3ccccc3n(Cc3ccc(F)cc3)c2c1=O)N1CCN(c2ncccn2)CC1 | 0% | 9.3µM* | 4% | ?
CCOc1ccc(C(=O)OCC(=O)N2CCCC2)cc1OCC | 2% | 9% | 7% | 2%
COc1ccccc1C(c1nnnn1CS(=O)(=O)c1ccc(C)cc1)N1CCSCC1 (stereo unspecified) | 0% | 9.3µM* | 100% | 1%
COc1ccc(/C=C2\N=C(C)OC2=O)cc1[N+](=O)[O-] | -15% | 18% | ? | 1%
CCN(CC(=O)Nc1c(F)cccc1F)C(=O)C1CCN(c2ncnc3sc(C)c(C)c23)CC1 | -6% | 10µM* | ? | ?
COc1cccc(C2=NCCc3cc4c(cc32)OCO4)c1OC | -15% | 22% | 1% | 35%
N#Cc1c(-c2ccc(F)cc2)cc(-c2cccs2)nc1SCC(=O)O | 69% | · | 17% | 11%
Cc1occc1C(=O)N=Nc1c(O)[nH]c2ccc(Br)cc12 | · | 139% | 4.1µM* | 4%
Cc1ccc(Nc2nc(-c3c(C)nc4ncccn34)cs2)cc1 | -4% | ? | 0% | ?
COc1cccc(/C=N/NC(=O)c2cc3cc([N+](=O)[O-])ccc3s2)c1O | 35% | 4.1µM* | ? | ?
Cc1cc(N/N=C/c2ccccc2O)c2ccccc2n1 | -18% | 0.52µM* | ? | ?
COc1cccc(CN2CCC(n3nccc3NC(=O)CCOc3ccccc3)CC2)c1 | -11% | ? | 3.3µM* | -10%
Clc1ccc(CSc2snnc2-c2ccccc2)cc1 | 35% | 13µM* | ? | -11%
C=CCN(c1ccccc1)S(=O)(=O)c1cccc(C(=O)N(CC)CC(=O)Nc2c(F)cccc2F)c1 | 9% | ? | -16% | ·
O=C(O)/C=C/C(=O)N1CCN(C(c2ccccc2)c2ccccc2)CC1 | -2% | -11% | ? | ?
CN(CC(=O)Nc1ccccc1C(F)(F)F)C(=O)c1cccc(-n2cccc2)c1 | ? | -4% | -1% | 6%
O=C(COC(=O)c1cncc(Br)c1)Nc1ccc(F)c(F)c1F | -5% | 35% | 39% | ?
O=c1c2c([nH]c3ccccc13)C(=C1CCCC1)CC2 | ? | 13µM* | 0% | -15%
Cc1ccc(-c2ccccc2[C@@H]2C[C@H]3CN(C)C(=O)[C@]34CCCN24)o1 | 9% | -4% | -12% | 11%
CCOC(=O)c1sc(NC(=O)CSc2nnnn2-c2ccc(C)cc2)c(C(=O)OCC)c1C | -9% | ? | 5.2µM* | ?
CCN(c1cccc(C)c1)S(=O)(=O)c1cc2c3c(c1)CCC(=O)N3CCC2 | -13% | ? | ? | ?
Cc1ccc(NC(=O)CCN2CCN(C/C=C/c3ccccc3)CC2)cc1 | 5% | ? | · | ?
